Assay results: the supplement of paper PMC11417369
In all, about 25,000 sequences were measured (“ln(normalized median fluorescence intensity)”: median about 6.7, highest 2% from about 10 on). The sample holds the highest values, similar sequences and a random draw of the others, so the mix is not that of the screen.

test system: PfHDP1 homeodomain (GST-tagged); test: gcPBM binding intensity (ln(normalized median fluorescence intensity)); higher = stronger DNA binding
How it was run: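 For binding intensity, the highest Masliner-normalised natural-log median intensity across replicate spots of either probe orientation was taken. Protein bound to the array was stained with Alexa488 anti-GST antibody and scanned at 488 nm. The protein, GST-tagged P. falciparum DNA-binding domains from E. coli at about 25 μg on average, had been applied for 1 h to an Agilent 4 × 180k array of primer-extended double-stranded 36-bp intergenic genomic probes and negative controls.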

Sequence | gcPBM binding intensity (ln)
TATATATATATATATGTGCACTGGACATATTTTTAT [GTGCAC_site9721] | 9.84
ATGTCAAACATTTGCACACAAAAAAATAAAAATTAA [CACACA_site692] | 10.6
TAAATTTTAATAAATACACACAAATTTTAATTCTAT [CACACA_site6039] | 6.27
ACTTTTTTGAACAACGTGCACGTATTCATAACAAAA | 10.6
TGTATGTATTTTCAATGTACATAAAAAAAAAAAAAA [XGTACX_site4397] | 6.71
AATGTTAAACTATGATGTACGGTTAAAAATATAATT [XGTACX_site893] | 6.43
ACATTAAAAAATTGTTTGCACTATATAAAATATTAA [GTGCAC_site9728] | 8.82
TAAAGGTGAACAATACGTACATAAGAACTTATGAGG [XGTACX_site4216] | 6.43
TAAAAATTGCACAGAAGTACAGTATAAATATATATA [XGTACX_site3421] | 10.2
TTTTTAATTTATTGTGTGCACACAACTATGAGTTTT | 10.3
TTTTTTTTTTTTAATGCACACAATATATAATATGTA [CACACA_site3694] | 10.2
ATTGGGTACAAATACACACACATATAAATATTAATA [CACACA_site7173] | 6.68
ATACCATATAATTATGTGAGAAAATATAATATTCAT [CACACA_negctrl_site310] | 6.55
AATATATATATTAGAGTGCACATAATTATTTGCTAA | 8.88
ATCAACATCTAACATTGTACATGTGATGTGTAAAAG [XGTACX_site547] | 6.69
AATGCTATCATTAATGCACACATTTAAACTTAATAT [CACACA_site5878] | 10.6
ATAACAAAAATCCTTGTGCACTATTTTAATAGAGTC | 10.5
CAGGTGCACTATATTACACACGCTTCTTTTTTTTTA [CACACA_site2069] | 11
TGTAGACTACATAGTAGTACATAATATATACATATA [XGTACX_site367] | 6.21
TTTTTCATAAAACACACACACAAAAATAATGTGGAA [CACACA_site3687] | 6.56
TGCTGTATATTTTTCTGTACACATTTATATATTCCA [XGTACX_site6244] | 6.65
TTTTTTTTTCTGTATACACACAAAATTTATTTTTTA [CACACA_site2873] | 6.68
TAAAAATATATACATACATGCATACATATATATGTA [TGCATGCA_site774] | 6.47

Sequence | gcPBM binding intensity (ln)
AAAAAAATTAATGTGTGTACTTAGATATAATGTTTA [XGTACX_site8862] | 6.43
AAAAATAAAGGGTGTGCACACAAAAATATATATATA [CACACA_site1727] | 10.7
ATATATATATAGTGCACACATATAAAATATATATAA [CACACA_site2745] | 10.8
ACAAAAAAAATAAGCACACATATATATATATATATA [CACACA_site816] | 9.27
TTATTAAATAAAATCATGCACACAATATATATTTTA [CACACA_site2496] | 8.65
TTATGATAACTTTGCACACACTTAGGAAAAGTTATG [CACACA_site6836] | 10.6
TGAATATTCATATGCACACAAATTAATATACATAAT [CACACA_site442] | 10.3
TTATATATTTATAAATGTACGTATAAGAATTTAATT [XGTACX_site8541] | 6.68
TAATAAAATATGTACGTGCACATAATTATACTAAAA | 10.5
AAATTAATACATTATTGTACTTTTCATGTGCAGAAA [XGTACX_site8284] | 8.11
AACTATATCATTTATTTTATTTTTTAAATACATTTA [CACACA_negctrl_site183] | 6.19
AAATAAATCTTATGCACACAAATAATTAATTAAACA [CACACA_site1693] | 10.7
AAAATTAAAATATATACACACATATATATATTAAAT [CACACA_site4419] | 6.25
AAAAATATTTAAAATACACACATATCTATAATATAT [CACACA_site7032] | 6.36
TGTTTTTAAAAATATACACACACAGATATTATATAT [CACACA_site8162] | 6.73
AGTAGGCATATTGGTTGTACAAAAAAATTATGCACC [XGTACX_site8925] | 10.6
TATAAAAATAATATTACACACATGTAAAATGGGGGT [CACACA_site9071] | 7.03
TATTTTATATAAAGGTGTACTTATACAAAAATATAT [XGTACX_site7435] | 6.52
TTTTTTTTTTTTGGTGCATGCACATTTTGTTTTTTT [TGCATGCA_site570] | 10
TAATATAGAAAATGCATACACACTTTATATATATAT [CACACA_site911] | 8.61
GTATGGCGTATCATATGTACTAAAAAAAAATAAAAA [XGTACX_site5101] | 6.49
TTTGATCGATGGATTTAACACACAAAAAAAAAAAAA [CACACA_site9279] | 6.32
TAACTTAATTTTAATGCACACAATTTATATATATAT [CACACA_site6022] | 10.5

Sequence | gcPBM binding intensity (ln)
TTAATTATAAGAAAAAGTACTCATTACATTATAGAA [XGTACX_site678] | 6.12
AACATATAAAAATGTGCACACACACCCATATATATA [CACACA_site1525] | 10.7
ATATTAAAGCCTTTTTGTACATATAAATAAACATAG [XGTACX_site4667] | 6.66
AATATATCTTATTTAACACACACAAAGAAAATAGAA [CACACA_site9242] | 7.34
GTACACCTATAATATACACACAACAAATATGCACAT [CACACA_site6603] | 10.2
AAAGAATACAAAATTGCACACATATTGTGAAAATGT [CACACA_site9327] | 9.59
AGTATAAGCATTATTGTGCACATAATTATAATTTTT | 11
ACCTATTTCAAACACACACACACACTAGCAAACATA [CACACA_site4695] | 7.26
TTTCACATATATATGGTGCATATTTTATGTGTAAAT [GTGCAC_site9937] | 9.91
TTTTCTATGCTAAACACACTCATTGTTACAAGTTTT [CACACA_site5531] | 6.78
TGCATATTACTTTTTCACATAAAAATGATCCGATTA [GTGCAC_negctrl_site526] | 6.49
ACATAAATAAATTAATGTACATATATATTTGTATAT [XGTACX_site3160] | 6.32
AATAATACACAATTTTGTACGTATTTAAAATATATT [XGTACX_site45] | 6.74
ATATAATCTGAGTGCACACAAATAAATAAACATACA [CACACA_site422] | 10.2
ATATACACATATACATGTACAAATATATATACACAT [XGTACX_site2986] | 6.9
AATATATATATGTGTACACATCCAAAATAGGCATAC [CACACA_site5705] | 7.59
TTTTCATTTTTCTTTACACACATATATTTATTTATA [CACACA_site7119] | 7.15
TGTATGTATAATTGAGTGCACAGAAAAAAAAAAGAA | 10.6
AATATATTTGTGTATGTGCGCAGTGTGTAATTTATT [GTGCAC_site9765] | 7.92
GATTCATCTAAACACCGTACATATTATATATATATA [XGTACX_site6030] | 8.65
GTAGACATTATAATGGTGCAAAAAAATTAACAAAAA [GTGCAC_site9891] | 10.6
TATATATTGATATGCACACCTATGTATTGATGTATA [CACACA_site1073] | 10
